# Experimental data from PMC7862700, “An all-to-all approach to the identification of sequence-specific readers for epigenetic DNA modifications on cytosine”.
# Key:
# Test in all cases: DAPPL (digital affinity profiling via proximity ligation, sequencing); 10 mM Tris-HCl pH 7.5, 50 mM NaCl, 1 mM DTT, 4% glycerol, room temperature, 30 min; GST-TFs on glutathione beads, 16-mer random dsDNA library, 0.1% formaldehyde crosslink after washing; high values mean tight binding
# FLI1 = target: T1, FLI1 (Homo sapiens, UniProt Q01543 1-452); details: protein: recombinant; tags: N-terminal GST; dsDNA, one strand shown
# T1 sequence: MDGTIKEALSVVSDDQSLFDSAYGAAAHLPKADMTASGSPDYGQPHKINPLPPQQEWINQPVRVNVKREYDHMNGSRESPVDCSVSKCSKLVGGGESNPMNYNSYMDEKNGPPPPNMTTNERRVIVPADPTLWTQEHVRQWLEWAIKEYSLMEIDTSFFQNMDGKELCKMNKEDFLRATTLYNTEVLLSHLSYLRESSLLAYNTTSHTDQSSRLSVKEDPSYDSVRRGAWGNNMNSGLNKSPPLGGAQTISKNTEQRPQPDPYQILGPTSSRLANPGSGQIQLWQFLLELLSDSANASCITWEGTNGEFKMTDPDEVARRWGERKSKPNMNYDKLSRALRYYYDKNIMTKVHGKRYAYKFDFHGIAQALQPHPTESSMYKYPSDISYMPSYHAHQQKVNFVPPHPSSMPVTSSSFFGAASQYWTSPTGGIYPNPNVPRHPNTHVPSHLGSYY
# Summary of the method: (§1)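 GST fusions of human transcription factors were expressed in yeast and captured with glutathione beads. Once given DNA barcodes and pooled alongside a tag-only sample, they were incubated for 30 min at room temperature with 200 nmole of a random double-stranded 16-mer DNA library in Tris/NaCl/DTT/glycerol buffer, then washed, crosslinked (0.1% formaldehyde), proximity-ligated, PCR-amplified and sequenced on an Illumina NextSeq500. The binding signal of each hexamer is its read frequency for a factor divided by its frequency for the tag-only sample.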
# ELK1 = target: T2, ELK1 (Homo sapiens, UniProt P19419 1-428); details: protein: recombinant; tags: N-terminal GST; dsDNA, one strand shown
# T2 sequence: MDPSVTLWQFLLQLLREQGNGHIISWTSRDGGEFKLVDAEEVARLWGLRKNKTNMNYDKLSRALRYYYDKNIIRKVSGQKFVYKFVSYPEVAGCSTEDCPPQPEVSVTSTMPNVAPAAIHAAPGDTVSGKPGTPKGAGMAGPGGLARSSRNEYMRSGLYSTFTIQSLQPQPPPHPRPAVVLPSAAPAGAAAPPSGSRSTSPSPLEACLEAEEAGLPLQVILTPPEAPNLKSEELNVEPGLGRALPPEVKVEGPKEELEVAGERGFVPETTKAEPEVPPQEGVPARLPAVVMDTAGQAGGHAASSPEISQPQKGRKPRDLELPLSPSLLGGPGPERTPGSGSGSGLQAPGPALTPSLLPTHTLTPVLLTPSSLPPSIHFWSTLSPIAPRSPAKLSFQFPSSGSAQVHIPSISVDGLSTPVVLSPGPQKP
# Summary of the method: as §1
# GABPA = target: T3, GABPA (Homo sapiens, UniProt Q06546 1-454); details: protein: recombinant; tags: N-terminal GST; dsDNA, one strand shown
# T3 sequence: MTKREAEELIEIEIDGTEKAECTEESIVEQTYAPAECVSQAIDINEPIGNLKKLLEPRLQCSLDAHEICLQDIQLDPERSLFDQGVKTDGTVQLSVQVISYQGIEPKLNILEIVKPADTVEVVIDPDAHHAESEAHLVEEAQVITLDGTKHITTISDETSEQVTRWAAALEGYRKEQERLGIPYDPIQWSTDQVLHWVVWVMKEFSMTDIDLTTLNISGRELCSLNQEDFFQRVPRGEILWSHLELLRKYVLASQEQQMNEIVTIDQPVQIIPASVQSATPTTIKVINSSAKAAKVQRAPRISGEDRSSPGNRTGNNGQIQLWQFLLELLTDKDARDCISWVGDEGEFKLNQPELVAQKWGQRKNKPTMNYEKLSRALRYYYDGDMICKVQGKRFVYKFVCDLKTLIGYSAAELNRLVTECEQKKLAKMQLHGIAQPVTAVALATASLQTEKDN
# Summary of the method: as §1
# ERG = target: T4, ERG (Homo sapiens, UniProt P11308 1-479); details: protein: recombinant; tags: N-terminal GST; dsDNA, one strand shown
# T4 sequence: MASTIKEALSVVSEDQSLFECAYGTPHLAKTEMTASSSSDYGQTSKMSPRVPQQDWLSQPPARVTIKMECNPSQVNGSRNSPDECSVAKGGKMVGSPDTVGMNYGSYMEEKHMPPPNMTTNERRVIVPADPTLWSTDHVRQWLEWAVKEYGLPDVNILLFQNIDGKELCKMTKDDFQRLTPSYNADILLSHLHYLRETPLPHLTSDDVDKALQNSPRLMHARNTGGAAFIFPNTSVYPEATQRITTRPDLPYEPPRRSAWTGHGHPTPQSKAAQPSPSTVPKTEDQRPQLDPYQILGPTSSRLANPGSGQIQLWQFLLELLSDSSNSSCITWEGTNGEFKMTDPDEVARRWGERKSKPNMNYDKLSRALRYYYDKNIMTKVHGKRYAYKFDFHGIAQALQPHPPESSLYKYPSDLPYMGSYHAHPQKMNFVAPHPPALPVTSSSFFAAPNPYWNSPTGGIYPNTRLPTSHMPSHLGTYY
# Summary of the method: as §1
# ELF1 = ELF1 (Homo sapiens, UniProt P32519 1-619); details: protein: recombinant; tags: N-terminal GST; dsDNA, one strand shown
# Summary of the method: as §1
# EHF = target: T5, EHF (Homo sapiens, UniProt Q9NZC4 1-300); details: protein: recombinant; tags: N-terminal GST; dsDNA, one strand shown
# T5 sequence: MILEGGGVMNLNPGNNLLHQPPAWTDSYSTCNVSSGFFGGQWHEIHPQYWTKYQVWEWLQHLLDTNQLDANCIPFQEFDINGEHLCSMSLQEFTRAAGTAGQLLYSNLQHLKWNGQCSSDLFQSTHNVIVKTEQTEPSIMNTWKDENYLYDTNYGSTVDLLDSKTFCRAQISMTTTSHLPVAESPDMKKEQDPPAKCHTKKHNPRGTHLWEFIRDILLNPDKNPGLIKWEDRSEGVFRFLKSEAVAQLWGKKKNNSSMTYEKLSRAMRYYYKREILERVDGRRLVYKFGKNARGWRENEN
# Summary of the method: as §1
# SPI1 = SPI1 (Homo sapiens, UniProt P17947 1-270); details: protein: recombinant; tags: N-terminal GST; dsDNA, one strand shown
# Summary of the method: as §1
# SPIB = SPIB (Homo sapiens, UniProt Q01892 1-262); details: protein: recombinant; tags: N-terminal GST; dsDNA, one strand shown
# Summary of the method: as §1
# ELK3 = target: T6, ELK3 (Homo sapiens, UniProt P41970 1-407); details: protein: recombinant; tags: N-terminal GST; dsDNA, one strand shown
# T6 sequence: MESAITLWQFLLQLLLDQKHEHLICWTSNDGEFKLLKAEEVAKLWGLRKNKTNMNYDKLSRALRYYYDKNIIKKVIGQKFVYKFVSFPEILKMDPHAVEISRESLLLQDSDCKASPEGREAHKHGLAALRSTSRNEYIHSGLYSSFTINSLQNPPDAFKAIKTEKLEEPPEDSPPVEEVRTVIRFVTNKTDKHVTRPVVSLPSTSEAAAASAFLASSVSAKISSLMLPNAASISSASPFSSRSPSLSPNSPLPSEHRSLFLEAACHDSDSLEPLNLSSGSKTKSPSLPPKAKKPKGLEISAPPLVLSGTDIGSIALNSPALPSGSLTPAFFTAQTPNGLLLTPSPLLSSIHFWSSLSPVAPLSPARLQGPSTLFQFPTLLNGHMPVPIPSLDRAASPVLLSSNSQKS
# Summary of the method: as §1
# FEV = target: T7, FEV (Homo sapiens, UniProt Q99581 1-238); details: protein: recombinant; tags: N-terminal GST; dsDNA, one strand shown
# T7 sequence: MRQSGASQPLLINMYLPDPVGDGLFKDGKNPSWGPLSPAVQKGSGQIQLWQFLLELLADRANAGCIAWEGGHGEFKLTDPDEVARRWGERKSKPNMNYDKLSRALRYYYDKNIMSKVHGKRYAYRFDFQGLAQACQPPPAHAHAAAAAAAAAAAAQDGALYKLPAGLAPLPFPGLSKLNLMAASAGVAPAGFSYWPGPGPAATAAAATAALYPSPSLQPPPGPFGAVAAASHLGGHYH
# Summary of the method: as §1
# ETV5 = ETV5 (Homo sapiens, UniProt P41161 1-510); details: protein: recombinant; tags: N-terminal GST; dsDNA, one strand shown
# Summary of the method: as §1
# HSF1 = HSF1 (Homo sapiens, UniProt Q00613 1-529); details: protein: recombinant; tags: N-terminal GST; chain copies: 3; dsDNA, one strand shown
# Summary of the method: as §1
# SPIC = target: T8, SPIC (Homo sapiens, UniProt Q8N5J4 1-248); details: protein: recombinant; tags: N-terminal GST; dsDNA, one strand shown
# T8 sequence: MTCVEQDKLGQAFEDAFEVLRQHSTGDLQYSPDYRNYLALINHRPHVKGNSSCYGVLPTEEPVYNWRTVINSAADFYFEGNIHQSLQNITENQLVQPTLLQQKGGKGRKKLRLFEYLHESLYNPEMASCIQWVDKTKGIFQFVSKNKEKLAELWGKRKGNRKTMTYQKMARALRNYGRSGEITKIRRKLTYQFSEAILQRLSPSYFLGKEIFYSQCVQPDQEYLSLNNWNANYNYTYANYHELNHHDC
# Summary of the method: as §1
# ELF4 = ELF4 (Homo sapiens, UniProt Q99607 1-663); details: protein: recombinant; tags: N-terminal GST; dsDNA, one strand shown
# Summary of the method: as §1
# ELK4 = target: T9, ELK4 (Homo sapiens, UniProt P28324-2 1-405); details: protein: recombinant; tags: N-terminal GST; dsDNA, one strand shown
# T9 sequence: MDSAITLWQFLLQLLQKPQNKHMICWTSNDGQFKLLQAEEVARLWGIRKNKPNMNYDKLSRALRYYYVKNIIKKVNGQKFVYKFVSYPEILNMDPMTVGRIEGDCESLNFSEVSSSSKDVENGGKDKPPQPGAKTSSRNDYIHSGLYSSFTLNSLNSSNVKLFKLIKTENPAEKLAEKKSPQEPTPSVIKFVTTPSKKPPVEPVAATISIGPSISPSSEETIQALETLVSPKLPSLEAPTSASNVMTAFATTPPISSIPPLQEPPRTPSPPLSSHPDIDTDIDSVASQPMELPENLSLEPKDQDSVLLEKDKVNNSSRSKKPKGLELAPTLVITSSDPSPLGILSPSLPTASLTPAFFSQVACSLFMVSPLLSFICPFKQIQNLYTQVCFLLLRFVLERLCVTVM
# Summary of the method: as §1
# ETV2 = target: T10, ETV2 (Homo sapiens, UniProt O00321 1-342); details: protein: recombinant; tags: N-terminal GST; dsDNA, one strand shown
# T10 sequence: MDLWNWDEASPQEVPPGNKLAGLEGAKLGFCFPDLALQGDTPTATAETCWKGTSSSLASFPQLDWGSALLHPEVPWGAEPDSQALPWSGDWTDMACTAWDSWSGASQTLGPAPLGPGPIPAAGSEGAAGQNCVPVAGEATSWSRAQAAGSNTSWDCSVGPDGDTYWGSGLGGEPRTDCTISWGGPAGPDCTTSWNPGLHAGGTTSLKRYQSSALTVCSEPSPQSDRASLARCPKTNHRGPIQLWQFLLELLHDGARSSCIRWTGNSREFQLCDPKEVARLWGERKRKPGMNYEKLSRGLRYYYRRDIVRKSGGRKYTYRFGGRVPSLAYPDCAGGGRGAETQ
# Summary of the method: as §1
# ELF3 = target: T11, ELF3 (Homo sapiens, UniProt P78545 1-371); details: protein: recombinant; tags: N-terminal GST; dsDNA, one strand shown
# T11 sequence: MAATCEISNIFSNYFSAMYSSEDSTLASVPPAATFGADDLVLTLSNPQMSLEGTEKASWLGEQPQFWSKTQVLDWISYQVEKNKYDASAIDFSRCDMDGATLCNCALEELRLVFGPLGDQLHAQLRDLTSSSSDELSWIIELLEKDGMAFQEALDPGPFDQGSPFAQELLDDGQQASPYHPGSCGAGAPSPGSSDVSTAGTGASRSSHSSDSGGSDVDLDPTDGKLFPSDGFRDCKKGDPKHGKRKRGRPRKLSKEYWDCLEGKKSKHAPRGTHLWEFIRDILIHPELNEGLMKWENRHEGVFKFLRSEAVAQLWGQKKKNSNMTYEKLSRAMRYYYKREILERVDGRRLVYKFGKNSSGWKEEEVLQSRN
# Summary of the method: as §1
# CRX = CRX (Homo sapiens, UniProt O43186 1-299); details: protein: recombinant; tags: N-terminal GST; dsDNA, one strand shown
# Summary of the method: as §1
# ETV1 = ETV1 (Homo sapiens, UniProt P50549 1-477); details: protein: recombinant; tags: N-terminal GST; dsDNA, one strand shown
# Summary of the method: as §1
# CRX, sequence (O43186 whole entry): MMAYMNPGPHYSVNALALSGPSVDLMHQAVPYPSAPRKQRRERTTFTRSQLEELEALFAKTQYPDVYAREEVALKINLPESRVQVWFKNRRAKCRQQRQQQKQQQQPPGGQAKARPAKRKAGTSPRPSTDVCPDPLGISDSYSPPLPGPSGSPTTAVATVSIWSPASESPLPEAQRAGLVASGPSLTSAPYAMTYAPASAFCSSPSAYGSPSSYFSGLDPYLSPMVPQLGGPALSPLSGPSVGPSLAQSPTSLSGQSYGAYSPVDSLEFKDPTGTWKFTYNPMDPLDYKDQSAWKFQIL
# ELF4, sequence (Q99607 whole entry): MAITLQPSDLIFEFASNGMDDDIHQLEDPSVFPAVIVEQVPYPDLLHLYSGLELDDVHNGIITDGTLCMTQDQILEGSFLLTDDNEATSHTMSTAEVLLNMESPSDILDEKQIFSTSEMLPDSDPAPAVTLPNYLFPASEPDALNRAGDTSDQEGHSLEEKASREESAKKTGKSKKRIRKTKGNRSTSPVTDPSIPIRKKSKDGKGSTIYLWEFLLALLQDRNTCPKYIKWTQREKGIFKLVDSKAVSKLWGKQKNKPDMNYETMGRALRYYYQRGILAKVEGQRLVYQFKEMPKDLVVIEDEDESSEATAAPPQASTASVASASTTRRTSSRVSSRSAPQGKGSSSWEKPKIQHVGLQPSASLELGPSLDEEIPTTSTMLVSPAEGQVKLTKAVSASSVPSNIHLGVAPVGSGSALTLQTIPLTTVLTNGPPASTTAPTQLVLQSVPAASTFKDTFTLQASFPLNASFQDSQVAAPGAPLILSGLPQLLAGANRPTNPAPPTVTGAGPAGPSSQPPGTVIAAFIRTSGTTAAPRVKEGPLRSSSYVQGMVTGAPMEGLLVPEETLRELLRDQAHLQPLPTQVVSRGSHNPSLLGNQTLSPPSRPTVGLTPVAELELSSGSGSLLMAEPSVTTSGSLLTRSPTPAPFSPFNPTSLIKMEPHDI
# ETV1, sequence (P50549 whole entry): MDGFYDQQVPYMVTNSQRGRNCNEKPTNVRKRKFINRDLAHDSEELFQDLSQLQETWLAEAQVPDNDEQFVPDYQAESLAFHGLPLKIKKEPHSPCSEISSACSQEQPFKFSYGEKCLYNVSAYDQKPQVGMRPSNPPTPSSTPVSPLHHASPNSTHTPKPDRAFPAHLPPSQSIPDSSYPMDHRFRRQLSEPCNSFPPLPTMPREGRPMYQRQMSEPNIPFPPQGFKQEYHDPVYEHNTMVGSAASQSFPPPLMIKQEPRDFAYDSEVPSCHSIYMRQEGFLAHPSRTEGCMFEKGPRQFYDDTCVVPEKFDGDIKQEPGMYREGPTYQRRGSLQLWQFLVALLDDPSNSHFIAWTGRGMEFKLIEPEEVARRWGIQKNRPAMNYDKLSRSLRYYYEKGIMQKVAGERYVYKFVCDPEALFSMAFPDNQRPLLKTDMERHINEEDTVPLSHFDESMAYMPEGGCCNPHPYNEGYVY
# SPIB, sequence (Q01892 whole entry): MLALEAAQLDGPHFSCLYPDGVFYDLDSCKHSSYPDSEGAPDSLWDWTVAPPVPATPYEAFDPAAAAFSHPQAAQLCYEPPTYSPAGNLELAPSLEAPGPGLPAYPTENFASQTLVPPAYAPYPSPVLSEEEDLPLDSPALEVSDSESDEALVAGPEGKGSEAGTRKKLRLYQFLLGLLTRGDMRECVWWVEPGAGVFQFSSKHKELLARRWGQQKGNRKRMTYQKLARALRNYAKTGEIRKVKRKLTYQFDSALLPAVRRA
# ELF1, sequence (P32519 whole entry): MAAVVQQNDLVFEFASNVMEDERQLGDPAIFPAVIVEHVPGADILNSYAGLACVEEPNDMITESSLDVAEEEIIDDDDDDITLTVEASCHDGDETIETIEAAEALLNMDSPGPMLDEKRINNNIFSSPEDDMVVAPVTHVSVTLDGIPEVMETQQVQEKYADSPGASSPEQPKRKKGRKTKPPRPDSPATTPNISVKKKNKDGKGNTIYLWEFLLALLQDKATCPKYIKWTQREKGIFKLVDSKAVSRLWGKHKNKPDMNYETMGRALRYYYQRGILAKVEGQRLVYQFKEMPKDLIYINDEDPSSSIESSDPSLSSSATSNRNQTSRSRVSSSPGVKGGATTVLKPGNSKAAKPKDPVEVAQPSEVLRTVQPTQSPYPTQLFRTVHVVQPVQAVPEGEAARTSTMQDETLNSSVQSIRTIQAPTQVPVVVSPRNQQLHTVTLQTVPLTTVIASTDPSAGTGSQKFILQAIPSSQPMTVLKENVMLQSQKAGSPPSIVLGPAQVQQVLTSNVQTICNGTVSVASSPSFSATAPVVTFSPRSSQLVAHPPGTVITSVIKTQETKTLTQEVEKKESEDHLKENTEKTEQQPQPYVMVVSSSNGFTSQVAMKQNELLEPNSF
# ETV5, sequence (P41161 whole entry): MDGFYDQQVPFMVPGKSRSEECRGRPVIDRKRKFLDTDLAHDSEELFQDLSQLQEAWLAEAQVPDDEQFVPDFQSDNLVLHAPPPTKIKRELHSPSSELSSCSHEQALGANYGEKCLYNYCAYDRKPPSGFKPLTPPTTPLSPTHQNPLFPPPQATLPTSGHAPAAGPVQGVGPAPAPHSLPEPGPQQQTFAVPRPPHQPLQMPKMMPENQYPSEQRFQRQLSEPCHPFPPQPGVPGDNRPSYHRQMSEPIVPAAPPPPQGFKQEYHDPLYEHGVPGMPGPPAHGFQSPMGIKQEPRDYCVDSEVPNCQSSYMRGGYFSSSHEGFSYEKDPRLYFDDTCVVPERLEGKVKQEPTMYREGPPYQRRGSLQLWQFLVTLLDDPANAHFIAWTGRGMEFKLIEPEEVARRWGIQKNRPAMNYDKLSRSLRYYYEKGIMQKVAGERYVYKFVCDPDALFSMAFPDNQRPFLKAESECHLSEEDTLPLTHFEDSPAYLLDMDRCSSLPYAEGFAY
# HSF1, sequence (Q00613 whole entry): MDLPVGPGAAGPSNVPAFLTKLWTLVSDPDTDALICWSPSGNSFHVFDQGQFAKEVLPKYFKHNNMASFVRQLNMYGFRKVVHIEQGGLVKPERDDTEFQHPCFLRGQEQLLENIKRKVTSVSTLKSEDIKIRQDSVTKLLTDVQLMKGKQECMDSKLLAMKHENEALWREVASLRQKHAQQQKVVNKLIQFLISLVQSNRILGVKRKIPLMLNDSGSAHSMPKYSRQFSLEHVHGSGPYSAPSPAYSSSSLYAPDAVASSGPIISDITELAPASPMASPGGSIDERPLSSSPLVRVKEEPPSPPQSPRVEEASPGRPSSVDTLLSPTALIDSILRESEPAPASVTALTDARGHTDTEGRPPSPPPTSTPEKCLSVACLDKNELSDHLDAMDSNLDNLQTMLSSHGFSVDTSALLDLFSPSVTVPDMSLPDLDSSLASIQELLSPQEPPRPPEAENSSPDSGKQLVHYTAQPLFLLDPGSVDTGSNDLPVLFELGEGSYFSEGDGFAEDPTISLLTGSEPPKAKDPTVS
sequence,measurement,setting,value
CCAATT,binding signal,FLI1,"1.2 fold enrichment (6-mer frequency, TF over GST control)"
same,binding signal,ELK1,"1.24 fold enrichment (6-mer frequency, TF over GST control)"
same,binding signal,GABPA,"1.25 fold enrichment (6-mer frequency, TF over GST control)"
same,binding signal,ERG,"1.24 fold enrichment (6-mer frequency, TF over GST control)"
same,binding signal,ELF1,"1.16 fold enrichment (6-mer frequency, TF over GST control)"
same,binding signal,EHF,"1.25 fold enrichment (6-mer frequency, TF over GST control)"
same,binding signal,SPI1,"1.23 fold enrichment (6-mer frequency, TF over GST control)"
same,binding signal,SPIB,"1.28 fold enrichment (6-mer frequency, TF over GST control)"
same,binding signal,ELK3,"1.18 fold enrichment (6-mer frequency, TF over GST control)"
same,binding signal,FEV,"1.23 fold enrichment (6-mer frequency, TF over GST control)"
same,binding signal,ETV5,"1.26 fold enrichment (6-mer frequency, TF over GST control)"
same,binding signal,HSF1,"1.09 fold enrichment (6-mer frequency, TF over GST control)"
same,binding signal,SPIC,"1.31 fold enrichment (6-mer frequency, TF over GST control)"
same,binding signal,ELF4,"1.32 fold enrichment (6-mer frequency, TF over GST control)"
same,binding signal,ELK4,"1.09 fold enrichment (6-mer frequency, TF over GST control)"
same,binding signal,ETV2,"1.27 fold enrichment (6-mer frequency, TF over GST control)"
same,binding signal,ELF3,"1.39 fold enrichment (6-mer frequency, TF over GST control)"
same,binding signal,CRX,"1.05 fold enrichment (6-mer frequency, TF over GST control)"
same,binding signal,ETV1,"1.26 fold enrichment (6-mer frequency, TF over GST control)"
